# Assay results: PubChem BioAssay (NCATS)
# Where “and” joins values, the source holds several entries; their conditions need not be identical. Identical values can stand only once. Records with an inconclusive call do not appear. Entries that show only a call come without a potency. Some structures have more than one record in an assay (separate samples or runs), and their calls can disagree. Unmarked numbers belong to inactive results. Calls of active or inactive are those of the source. Calls come from the whole dose curve; as a rule, active = well fitted inhibition curve with a large enough effect; inconclusive = small, poorly fitted or top-dose-only effect; inactive = flat fitted curve, though single readings scatter.
# Assays:
# N140 = experiment: qHTS profiling for inhibitors of Plasmodium falciparum proliferation (AID 504749); note: potency is the fitted concentration of half-maximal effect; conditions: P. falciparum in erythrocytes, SYBR Green DNA, 72 h; series mostly up to 28.7 µM
# Outline: (§1)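 Infected RBCs, 0.3% parasitemia/2.5% Hct final; cpd 72 h, 37 C, 5% CO2; lysis buffer with saponin/triton/SYBR Green I, o/n RT dark; FI 485/535; norm. to artemisinin (0.29 uM) and DMSO.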
# P93_24 = experiment: as above; conditions: P. falciparum in erythrocytes, SYBR Green DNA, 72 h; series mostly up to 28.7 µM
# Outline: as §1
# P94_40 = experiment: as above; conditions: P. falciparum in erythrocytes, SYBR Green DNA, 72 h; series mostly up to 28.7 µM
# Outline: as §1
# PAD = experiment: as above; conditions: P. falciparum in erythrocytes, SYBR Green DNA, 72 h; series mostly up to 28.7 µM
# Outline: as §1
# PC15 = experiment: as above; conditions: P. falciparum in erythrocytes, SYBR Green DNA, 72 h; series mostly up to 28.7 µM
# Outline: as §1
# PC26 = experiment: as above; conditions: P. falciparum in erythrocytes, SYBR Green DNA, 72 h; series mostly up to 28.7 µM
# Outline: as §1
# PC49 = experiment: as above; conditions: P. falciparum in erythrocytes, SYBR Green DNA, 72 h; series mostly up to 28.7 µM
# Outline: as §1
# SC27B = experiment: as above; conditions: P. falciparum in erythrocytes, SYBR Green DNA, 72 h; series mostly up to 28.7 µM
# Outline: as §1
# TAB109 = experiment: as above; conditions: P. falciparum in erythrocytes, SYBR Green DNA, 72 h; series mostly up to 28.7 µM
# Outline: as §1
# TAB113 = experiment: as above; conditions: P. falciparum in erythrocytes, SYBR Green DNA, 72 h; series mostly up to 28.7 µM
# Outline: as §1
# TAB165 = experiment: as above; conditions: P. falciparum in erythrocytes, SYBR Green DNA, 72 h; series mostly up to 28.7 µM
# Outline: as §1
# CRL-7250 [1] = experiment: Cytotoxic Profiling of Annotated Libraries Using Quantitative High-Throughput Screening (AID 1296008); conditions: Five cell lines viability, CellTiter-Glo ATP luminescence, 48-72 h; max response: stronger effect = lower value; note: potency is the fitted concentration of half-maximal effect
# Outline: (§2)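 Cytotoxicity was measured as CellTiter-Glo ATP luminescence, read after 10 min at room temperature. Compound treatment of the cells lasted 48 or 72 hr at 37 degrees Celsius in a qHTS format.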
# HEK293 = experiment: as above; conditions: Five cell lines viability, CellTiter-Glo ATP luminescence, 48-72 h; max response: stronger effect = lower value
# Outline: as §2
# HaCat [2] = experiment: as above; conditions: Five cell lines viability, CellTiter-Glo ATP luminescence, 48-72 h; max response: stronger effect = lower value
# Outline: as §2
# KB-3-1 = experiment: as above; conditions: Five cell lines viability, CellTiter-Glo ATP luminescence, 48-72 h; max response: stronger effect = lower value
# Outline: as §2
# NIH3T3 = experiment: as above; conditions: Five cell lines viability, CellTiter-Glo ATP luminescence, 48-72 h; max response: stronger effect = lower value
# Outline: as §2
# CRL-7250 [3] = experiment: qHTS assay to identify novel small-molecules to repurpose for Merkel cell carcinoma treatment (AID 1296009); conditions: MCC and control cell lines, CellTiter-Glo viability, 72 h; series mostly up to 44.8 µM
# Outline: (§3)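 72 hr, 37 degree celsius; NPC 8-pt / MIPE 11-pt dose response; compound pinned in DMSO; CellTiter-Glo, 10 min RT, luminescence; normalized to no-cell and DMSO controls.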
# HEK293T = experiment: as above; conditions: MCC and control cell lines, CellTiter-Glo viability, 72 h; at 44.8 µM (top of the series)
# Outline: as §3
# W2 = experiment: qHTS profiling for inhibitors of Plasmodium falciparum proliferation (AID 504749); note: potency is the fitted concentration of half-maximal effect; conditions: P. falciparum in erythrocytes, SYBR Green DNA, 72 h; series mostly up to 28.7 µM
# Outline: as §1
# HACAT [4] = experiment: qHTS assay to identify novel small-molecules to repurpose for Merkel cell carcinoma treatment (AID 1296009); conditions: MCC and control cell lines, CellTiter-Glo viability, 72 h; at 44.8 µM (top of the series) unless noted
# Outline: as §3
# Note: nearly all actives have a fitted effect of over 60% in size.
smiles,measurement,setting,value
Oc1ccccc1-c1ccccc1,Potency,N140,inactive
same,Potency,P93_24,inactive
same,Potency,P94_40,inactive
same,Potency,PAD,inactive
same,Potency,PC15,inactive
same,Potency,PC26,inactive
same,Potency,PC49,inactive
same,Potency,SC27B,inactive
same,Potency,TAB109,inactive
same,Potency,TAB113,inactive
same,Potency,TAB165,inactive
same,outcome,CRL-7250 [1],inactive
same,outcome,HEK293,inactive
same,max response,HaCat [2],1.64%
same,max response,KB-3-1,2.06%
same,outcome,NIH3T3,inactive
same,outcome,CRL-7250 [3],inactive
same,outcome,HEK293T,inactive
C#CCN(C)[C@H](C)Cc1ccccc1,max response,CRL-7250 [1],-4.73%
same,outcome,CRL-7250 [1],inactive
same,max response,HEK293,-7.43%
same,outcome,HEK293,inactive
same,max response,HaCat [2],-9.07% and 1.92%
same,max response,KB-3-1,4.15% and -12%
same,max response,NIH3T3,3.34%
same,outcome,NIH3T3,inactive
same,outcome,CRL-7250 [3],inactive
same,outcome,HEK293T,inactive
Oc1ccc(Cl)cc1Cc1ccccc1,Potency,N140,7.94 µM (active)
same,Potency,P94_40,12.6 µM (active)
same,Potency,PAD,11.2 µM (active)
same,Potency,PC26,15.1 µM (active)
same,Potency,SC27B,10 µM (active)
same,Potency,TAB165,6.31 µM (active)
same,Potency,W2,4.78 µM (active)
same,max response,CRL-7250 [1],-21.4%
same,Potency,HEK293,19.5 µM (active)
same,max response,HEK293,-23%
same,max response,HaCat [2],-19.2%
same,max response,KB-3-1,-1.59% and -11.5%
same,max response,NIH3T3,-10.2%
NP(N)(=O)NC(=O)c1ccc(F)cc1,Potency,N140,inactive
same,Potency,P93_24,inactive
same,Potency,P94_40,inactive
same,Potency,PAD,inactive
same,Potency,PC15,inactive
same,Potency,PC26,inactive
same,Potency,PC49,inactive
same,Potency,SC27B,inactive
same,Potency,TAB109,inactive
same,Potency,TAB113,inactive
same,Potency,TAB165,inactive
same,Potency,W2,inactive
same,outcome,CRL-7250 [1],inactive
same,outcome,HEK293,inactive
same,outcome,HaCat [2],inactive
same,max response,KB-3-1,-13.3%
same,max response,NIH3T3,4.85%
same,outcome,CRL-7250 [3],inactive
same,outcome,HACAT [4],inactive
same,outcome,HEK293T,inactive
CCN(CC)C(=O)N[C@@H]1C=C2c3cccc4[nH]cc(c34)C[C@@H]2N(C)C1,outcome,CRL-7250 [1],inactive
same,max response,HEK293,-11.8%
same,max response,HaCat [2],-0.0252%
same,max response,KB-3-1,-10.6%
same,outcome,NIH3T3,inactive
same,outcome,CRL-7250 [3],inactive
Cn1c(CCCC(=O)O)nc2cc(N(CCCl)CCCl)ccc21,Potency,N140,inactive
same,Potency,P93_24,inactive
same,Potency,P94_40,inactive
same,Potency,PAD,inactive
same,Potency,PC15,inactive
same,Potency,PC26,inactive
same,Potency,PC49,inactive
same,Potency,SC27B,inactive
same,Potency,TAB113,inactive
same,Potency,TAB165,inactive
same,max response,CRL-7250 [1],3.94%
same,outcome,CRL-7250 [1],inactive
same,max response,HEK293,1.54%
same,outcome,HEK293,inactive
same,max response,HaCat [2],-5.87% and -9.93%
same,max response,KB-3-1,3.92% and 3.13%
same,max response,NIH3T3,-2.08% and -18.1%
same,outcome,CRL-7250 [3],inactive
same,outcome,HEK293T,inactive
COc1ccc(C(=O)c2c(C)n(CCN3CCOCC3)c3ccccc23)cc1,Potency,N140,inactive
same,Potency,P93_24,inactive
same,Potency,PAD,inactive
same,Potency,PC15,inactive
same,Potency,PC49,inactive
same,Potency,SC27B,inactive
same,Potency,TAB109,inactive
same,Potency,TAB113,inactive
same,Potency,TAB165,inactive
same,Potency,W2,inactive
same,max response,CRL-7250 [1],-23.7%
same,outcome,CRL-7250 [1],inactive
same,max response,HEK293,-9.73%
same,max response,HaCat [2],-26.9%
same,outcome,HaCat [2],inactive
same,max response,KB-3-1,5.69% and 21.2%
same,max response,NIH3T3,-11.5%
same,outcome,NIH3T3,inactive
same,outcome,CRL-7250 [3],inactive
same,outcome,HACAT [4],inactive
CC(C)(C)CC(C)(C)c1ccc(O)cc1,Potency,N140,inactive
same,Potency,P93_24,inactive
same,Potency,PAD,inactive
same,Potency,PC15,inactive
same,Potency,PC26,inactive
same,Potency,SC27B,inactive
same,Potency,TAB109,inactive
same,Potency,TAB113,inactive
same,Potency,TAB165,inactive
same,Potency,CRL-7250 [1],38.6 µM (active)
same,max response,CRL-7250 [1],-2.09%
same,Potency,HEK293,19.3 µM (active)
same,max response,HaCat [2],-11.5%
same,max response,KB-3-1,33.4% and 13.2%
same,outcome,NIH3T3,inactive
C[C@H]1O[C@@H](O[C@H]2[C@@H](O)C[C@H](O[C@H]3[C@@H](O)C[C@H](O[C@H]4CC[C@@]5(C)[C@H](CC[C@@H]6[C@@H]5CC[C@]5(C)[C@@H](C7=CC(=O)OC7)CC[C@]65O)C4)O[C@@H]3C)O[C@@H]2C)C[C@H](O)[C@@H]1O,Potency,CRL-7250 [1],33.5 nM (active) and 48.5 nM (active)
same,Potency,HEK293,53.1 nM (active) and 61.1 nM (active)
same,Potency,HaCat [2],0.266 µM (active)
same,Potency,KB-3-1,73.1 nM (active) and 137 nM (active)
same,max response,NIH3T3,-6.15%
CN1C(=S)CN=C(c2ccccc2)c2cc(Cl)ccc21,Potency,N140,inactive
same,Potency,P93_24,inactive
same,Potency,P94_40,inactive
same,Potency,PAD,inactive
same,Potency,PC15,inactive
same,Potency,PC26,inactive
same,Potency,PC49,inactive
same,Potency,SC27B,inactive
same,Potency,TAB109,inactive
same,Potency,TAB113,inactive
same,Potency,TAB165,inactive
same,Potency,W2,inactive
same,outcome,CRL-7250 [1],inactive
same,max response,HEK293,-23.9%
same,outcome,HaCat [2],inactive
same,max response,KB-3-1,4.4%
same,outcome,NIH3T3,inactive
same,outcome,CRL-7250 [3],inactive
same,outcome,HACAT [4],inactive
O=[N+]([O-])c1cc([As](=O)(O)O)ccc1O,Potency,N140,3.55 µM (active)
same,Potency,SC27B,3.55 µM (active)
same,Potency,TAB109,3.16 µM (active)
same,Potency,TAB113,3.16 µM (active)
same,Potency,TAB165,3.55 µM (active)
same,Potency,W2,2.56 µM (active)
same,max response,CRL-7250 [1],-0.161%
same,outcome,HEK293,inactive
same,max response,HaCat [2],-8.07%
same,max response,KB-3-1,-14.1%
same,outcome,NIH3T3,inactive
same,outcome,HEK293T,inactive
CC(C)(C)NCC(O)c1cc(Cl)c(N)c(Cl)c1 (configuration not stated),Potency,N140,8.91 µM (active)
same,Potency,P94_40,7.94 µM (active)
same,Potency,PAD,7.94 µM (active)
same,Potency,W2,6.75 µM (active)
same,outcome,CRL-7250 [1],inactive
same,max response,HEK293,-10.9%
same,max response,HaCat [2],-3.36%
same,max response,KB-3-1,-14.9%
same,outcome,NIH3T3,inactive
same,outcome,CRL-7250 [3],inactive
